Compound activity deposited in PubChem BioAssay by National Center for Advancing Translational Sciences (NCATS).
gsp agonist: agonists of gsp mutant (McCune-Albright syndrome); Potency, µM (highest dose often 76.9 µM), for inactives: top-dose activation (cAMP increase), actives largely listed as activators; gsp mutant cells, cAMP HTRF, 30 min; hit rate 0.13% among 340,000; active means well fitted activation curve with a large enough effect; inconclusive means small, poorly fitted or top-dose-only effect, or another doubt; inactive means no such curve, though single readings can be large or run the other way; cell line not stated here;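 further: phosphodiesterase inhibitor Ro 20-1724 added with compounds to block cAMP breakdown; potency means the concentration at half of the fitted maximal effect; nearly all actives have a fitted effect of over 60% in size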
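Cells stably selected in G418 were plated at 2000/well, grown 16-24 hr, then given compounds in DMSO with the PDE inhibitor […] (300 uM solution added) for 30 min at 37C; cAMP was read by HTRF.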
gsp antagonist: gsp mutant antagonism; gsp-mutant cells, cAMP HTRF, 30 min; Potency, µM (doses to about 76.9 µM), for inactives: top-dose activity change, negative = inhibition, usual class: inhibitors; hit rate 0.4% among 340,000; calls by dose curve; cell line not stated here;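 further: intracellular cAMP measured with PDE inhibitor Ro 20-1724 present during compound exposure; potency means the concentration at half of the fitted maximal effect; on the % scale 0 is the no-effect control and ±100 the full control effect; nearly all actives have a fitted effect of over 65% in size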
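Cells, 2000/well, grown 16–24 h in DMEM 10% FBS with 0.5 mg/ml G418, then compounds plus […] (300 uM addition stock), 30 min at 37C. cAMP read by HTRF (cAMP-d2 and anti-cAMP antibody-K in lysis buffer) after 30 min RT.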
RXFP1 antagonist: antagonists of human relaxin receptor RXFP1 | HEK293-RXFP1, relaxin-stimulated cAMP HTRF, 30 min; stronger effect = lower value | activity change, negative = inhibition, % at 57.5 µM | hit rate 0.59% among 350,000 | AID 1259400;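 active means activity change of -60% or lower, but not beyond a set lower limit; inconclusive means change between -60% and -40%, or beyond the set limit; inactive means change above -40%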; further: on the % scale 0 is the no-effect control and ±100 the full control effect
Target sequence (Q9HBX9 whole entry, looked up): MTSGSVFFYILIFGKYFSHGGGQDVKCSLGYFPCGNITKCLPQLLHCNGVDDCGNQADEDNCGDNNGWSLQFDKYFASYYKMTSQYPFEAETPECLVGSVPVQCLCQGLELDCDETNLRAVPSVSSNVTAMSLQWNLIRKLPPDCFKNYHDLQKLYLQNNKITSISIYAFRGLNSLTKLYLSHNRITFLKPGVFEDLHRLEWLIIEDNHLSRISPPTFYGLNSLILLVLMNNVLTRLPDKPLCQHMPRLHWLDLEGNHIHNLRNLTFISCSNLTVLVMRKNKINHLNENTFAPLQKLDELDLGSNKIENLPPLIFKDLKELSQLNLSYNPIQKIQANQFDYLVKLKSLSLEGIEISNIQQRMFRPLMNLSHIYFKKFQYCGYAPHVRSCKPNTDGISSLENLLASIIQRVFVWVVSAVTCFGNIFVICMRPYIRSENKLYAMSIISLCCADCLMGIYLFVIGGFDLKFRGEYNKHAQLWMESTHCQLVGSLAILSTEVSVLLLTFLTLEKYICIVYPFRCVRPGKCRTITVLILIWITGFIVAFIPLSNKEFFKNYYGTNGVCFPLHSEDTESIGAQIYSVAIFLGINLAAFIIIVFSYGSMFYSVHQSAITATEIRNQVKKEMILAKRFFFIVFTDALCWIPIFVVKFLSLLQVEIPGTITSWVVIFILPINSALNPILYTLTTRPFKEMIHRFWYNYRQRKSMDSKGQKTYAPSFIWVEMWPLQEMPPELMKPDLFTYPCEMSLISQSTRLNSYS
Akt phos inh: inhibitors of Akt phosphorylation; hit rate 0.32% among 360,000; AID 651550; Neuro2A IGF-stimulated pAkt S473 HTRF, 20 min; stronger effect = lower value; activity change, % for hits at 50 µM; in the data active means activity change below about -80%; inconclusive means mostly about -51% to -80%; further: on the % scale 0 is the no-effect control and ±100 the full control effect
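Neuro2A cells (4,500/well, DMEM with 0.5% FBS) were treated with compound at a single 50 µM final concentration, stimulated with 6 nM IGF for 20 min at 37 °C, and lysed. Phospho-Akt Ser473 was read by HTRF as 665/615 ratio ×10^4.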
RXFP1 agonist: activates the human relaxin receptor RXFP1 | Q9HBX9 | HEK293T-RXFP1 cAMP TR-FRET, 30 min; response scale: percent of porcine relaxin response, buffer zero | Potency, µM (titrated, usually from 57.5 µM), without a hit: at the highest dose activation, actives largely listed as activators | hit rate 0.3% among 370,000 | AID 2676; active means well fitted activation curve with a large enough effect; inconclusive means small, poorly fitted or top-dose-only effect; further: potency means the concentration at half of the fitted maximal effect; on the % scale 0 is the no-effect control and ±100 the full control effect; nearly all actives have a fitted effect of over 60% in size
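cAMP rise read by TR-FRET after 30 min, 37C compound exposure (up to 58 uM) in RXFP1-transfected HEK293 cells with Ro 20174 present. EC50 from Hill-equation fits, with 29 nM porcine relaxin as 100% and buffer as basal.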
* marks the source's active call; other numbers are inactive results; i = inactive; ? = inconclusive; nt = no result shown; ! = repeats disagree; [ ] = remark or other dose. Most compounds without a hit are left out; they make up all but 1.3% or so of the library.

SMILES	gsp agonist	gsp antagonist	RXFP1 antagonist	Akt phos inh	RXFP1 agonist
CCN(CC)C(=O)Nc1ccc(OCC(O)CNC(C)(C)C)c(C(C)=O)c1 (stereo not given)	nt	nt	-11	nt	nt
CCn1c(SCC(=O)Nc2nccs2)nnc1-c1ccc(S(=O)(=O)N2CCCCCC2)cc1	20%	40µM*	8	i	1%
Cc1ccc([C@H]2Nc3ccc(S(=O)(=O)Nc4cccc(Cl)c4C)cc3[C@H]3C=CC[C@H]32)cc1	nt	nt	-62*	nt	2%
O=C(Cn1cnc2nc3c(cc2c1=O)CCCC3)N1CCN(c2cccc(C(F)(F)F)c2)CC1	nt	nt	-11	nt	-2%
N#C/C(=N\Nc1ccc(F)cc1)C(=O)C1CC1	7%	-8%	0	i	-12%
COc1cc2c(cc1OC)CN(CC(=O)Nc1ccc(C#N)cc1)CC2	-2%	-1%	2	-107%*	1%
CCc1ccc(CN(C)C(=O)c2cc(COc3cccc4cnccc34)on2)cc1	-27%	35µM*	0	i	3%
O=C(CSCC(=O)Nc1nc(-c2ccc3c(c2)OCO3)cs1)Nc1nccs1	6%	32µM*	4	i	2%
O=C(c1ccco1)N1CCNCC1	nt	nt	16	nt	nt
COc1ccc2nnc(-c3ccccc3)n2n1	16µM*	16%	6	i	15%
O=C(CN1CCCN(Cc2cccc(F)c2)S1(=O)=O)Nc1ccc2c(c1)OCCO2	nt	nt	-8	nt	0%
COc1ccc(C2=NC3(CCCCCC3)N(CC(=O)Nc3ccc(C)c(C)c3)C2=O)cc1	nt	nt	-18	nt	0%
CCC(=O)N1c2ccccc2CC1C(=O)NCc1cc(Br)ccc1OC (stereo not given)	nt	nt	3	nt	1%
C#C[C@]1(OC(C)=O)CC[C@H]2[C@@H]3CCC4=C/C(=N/O)CC[C@@H]4[C@H]3CC[C@@]21CC	nt	nt	-32	nt	nt
COc1cccc(N2C(=O)CC(c3c[nH]c4ccccc34)C2=O)c1 (stereo not given)	22%	20%	-5	-102%*	-1%
COc1cc(CCNc2ccc3nnc(-c4ccccc4)n3n2)cc(OC)c1OC	23%	-6%	nt	i	4%
CC(=O)Nc1ccc(NC(=O)CN(C)S(=O)(=O)c2ccc3c(c2)CCC(=O)N3)cc1	-71%	8%	-86*	i	0%
COc1ccc(-c2cc(C)no2)cc1S(=O)(=O)NC1CCC(C)CC1 (stereo not given)	nt	nt	-19	nt	-1%
CC1CCc2onc(C(=O)N3CCN(c4ccc(F)cc4)CC3)c2C1 (stereo not given)	nt	nt	9	nt	-3%
CCCCc1ccc(-n2nc3cc(Cl)c(NC(=O)c4ccc(OC)cc4)cc3n2)cc1	nt	nt	nt	nt	5%
CCOCC(=O)Nc1nnc(SCCOC)s1	-32%	4%	3	-85%*	1%
CCOC(=O)COc1ccc(/C=C/[N+](=O)[O-])c(OCC(=O)OCC)c1	10%	17%	-69*	nt	3%
Cc1sc2nc(SCc3ccc(C(=O)O)cc3)n(Cc3ccco3)c(=O)c2c1C	-9%[15.4 µM]	25µM*	-25	i	6%
Cc1[nH]n2c(=O)c3c(nc2c1-c1ccccc1)CCCC3	?	-5%	-8	i	-1%
Cc1ccc(Cl)cc1N1CCN(C(=O)Cn2cnc3nc4c(cc3c2=O)CCCC4)CC1	nt	nt	-68*	nt	3%
SMILES	gsp agonist	gsp antagonist	RXFP1 antagonist	Akt phos inh	RXFP1 agonist
O=[N+]([O-])c1ccc2c(c1)C(N1CCN(CCO)CC1)Cc1ccc(F)cc1S2 (stereo not given)	nt	nt	nt	i	nt
O=C(/C=C/c1ccco1)Nc1ccc(Oc2ccc(Cl)cc2)cc1	5%	?	-16	-108%*	1%
COc1cc(NC(=O)c2ccc3c(c2)OCO3)ccc1NC(=O)C(C)C	-22%	0%	-23	-115%*	1%
CCCSC(=S)c1c(C)[nH]n(-c2ccccc2)c1=O	15%	?	-70*	i	0%
CCOC(=O)c1cc(-c2ccccc2)n(CCC(=O)Nc2ccc(C(F)(F)F)cc2)c1C	nt	nt	-67*	nt	1%
CN(CC(=O)Nc1ccc(Cl)c(Cl)c1)Cc1nnc(-c2ccc(F)cc2)o1	-27%[15.4 µM]	-10%	-63*	i	0%
